Growth data for six compounds are collected here from PubChem BioAssay (NCI).

The panel holds about 83,000 compounds, 20% with a hit somewhere; the sample as a whole holds those more often.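 Each cell line was grown in a 96-well plate and treated with one concentration of compound for 48 hours. Values below 10 were considered active.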 Unmarked numbers belong to inactive results. Activity calls are given as the source filed them.

Test in all cases: NCI-60 one-dose screen, 48 h (100 = growth as untreated, 0 = no growth, -100 = all killed)
Common to all, as to conditions: 10 µM unless noted

Test [1] relates to NCI-H226 lung.
The test system of test [2] is NCI-H322M lung.
Test [3] concerns HOP-62 NSCLC.
For test [4], the system named is NCI-H460 lung.
Test [5] concerns HOP-92 NSCLC.
The subject of test [6] is NCI-H522 lung.
Test [7] has as its system A549/ATCC NSCLC.
The test system of test [8] is 786-0 renal.
Test [9] concerns COLO 205 colon.
For test [10], the system named is DU-145 prostate.
The test system of test [11] is K-562 leukemia.
Test [12] concerns MALME-3M melanoma.
The test system of test [13] is MDA-MB-231 breast.
The subject of test [14] is RXF 393 renal.
For test [15], the system named is SF-268 CNS.
The subject of test [16] is SF-295 CNS.
The subject of test [17] is SF-539 CNS.
Test [18] deals with UACC-257 melanoma.
Test [19] concerns M14 melanoma.

For `CCCCCCCC/C=C\CCCCCCCCOc1ccc(CC(=O)NCC[N+]2(C)CCCC2)cc1`, the growth is 66.4% in test [1]; 88.5% in test [2]; 22.5% in [3]; 25.3% in [4]; 57.4% in test [5]; 48.7% in [6]. For the same compound, the growth in test [7] was 73.7%; in test [8], 48.6%; in test [9], -74.1% (active); in test [10], 78.4%; in [11], 41.6%; in [12], 66%. Also, the growth in test [13] is 59.8%; in test [14] it was -45.3% (active); in [15] it was 62.8%; in test [16], 74.8%; in test [17], 65.4%; in test [18] it was 77.3%. In test [19], the growth was 71.4%.
On to `O=C(/C=C/c1ccco1)Nc1ncc(Cc2ccc(F)cc2)s1`, for which the growth in [1] is 51.8%; in test [2] it was 47.2%; in test [3], 25.8%; in test [4], 6.54% (active); in [5] it was 90.5%; in [6], -2.92% (active). Further, the growth is 23.9% in test [7]; 38.4% in test [8]; 4.77% (active) in test [9]; 19% in test [10]; 10.8% in test [11]; 59% in test [12]. The growth in [13] was 45.5%; in [14] it was 12.7%; in test [15], 54.9%; in [16] it was 11.7%; in test [17] it was -21.3% (active); in test [18], 45.2%. In addition, the growth in [19] is 16.7%.
On to `Cc1nn(-c2ccccc2)c(Oc2ccccc2)c1/C=N/NC(=O)Cn1c(=O)sc2ccccc21`, for which the growth in test [1] is 69.8%; in test [2] it was 74.9%; in test [3], 57.4%; in test [4], 55.6%; in test [5], 50.1%; in test [6], 40.6%. The growth in test [7] is 37.5%; in test [8], 74.5%; in test [9], 28.5%; in test [10], 76.1%; in [11], 25.2%; in [12], 52.7%. Moreover, the growth is 53.6% in test [13]; 70.6% in [14]; 55% in [15]; 45.3% in test [16]; 71.4% in test [17]; 66.1% in test [18]. For the same compound, in [19], the growth was 56.2%.
For the compound `COc1cccc(/C=C2\CCc3ccccc3C2=O)c1`, the growth in test [1] was 93.6%; in [2] it was 98%; in [3], 88.4%; in test [4], 96.6%; in test [5], 64.3%; in test [6] it was 62.9%. Further, the growth in test [7] is 85.1%; in [8], 81.4%; in [9] it was 112%; in test [10] it was 97.8%; in [11], 35.1%; in test [12] it was 80.7%. In addition, the growth in test [13] is 89.9%; in test [14], 90.2%; in test [15] it was 90.3%; in test [16] it was 88.9%; in test [17], 91.5%; in test [18], 80.8%. In addition, the growth in [19] is 90%.
For `Cn1ccnc1C(=O)/C=C/c1ccc(C(=O)Nc2ccccc2F)cc1`, the growth in [1] is 50.7%; in test [2] it was 14.6%; in test [3] it was 3.72% (active); in test [4], -0.603% (active); in [5] it was 16.2%; in [6], 39.7%. Also, the growth in test [7] was 17.1%; in test [8] it was 18.5%; in [9], 32.7%; in test [10], 20.7%; in test [11] it was 12.6%; in test [12], 54.7%. The growth in test [13] is -2.25% (active); in [14], 16.4%; in test [15], 24.7%; in test [16], 6.25% (active); in test [17], -8.53% (active); in test [18], 66.7%. For the same compound, the growth in test [19] was 8.56% (active).
For the compound `Cc1cc(C(=O)Nc2cc(Nc3ncccc3-c3ncnc4nc[nH]c34)ccc2F)cc(C(C)(C)C#N)c1`, the growth in [1] is 39.9%; in test [2] it was 56.6%; in test [3], 48.5%; in test [4], 33.4%; in [5], -13.4% (active); in test [6], 53.7%. In addition, the growth was 48.7% in test [7]; 63.5% in test [8]; 13.3% in test [9]; 60% in [10]; 6.28% (active) in test [11]; 12.9% in [12]. Also, the growth in test [13] was 17%; in [14], 88.5%; in test [15], 64.7%; in test [16], 68.6%; in test [17], 33.9%; in [18] it was 24.5%. For the same compound, in test [19], the growth is 5.3% (active).
